Laboratory results: PubChem BioAssay (Tox21)
Where “and” joins values, the source holds several entries; their conditions need not be identical. Identical values can stand only once. Records with an inconclusive call do not appear. Entries that show only a call come without a potency. Values without a mark were called inactive. Calls of active or inactive are those of the source. Unless noted, calls follow the shape of the dose curve; as a rule, active = well fitted curve in the direction sought with a large enough effect in the repeat runs; inconclusive = weak or mixed curves; inactive = no such curve, though single readings can be large; an effect the other way counts as inactive or inconclusive.

Assays:
[1] = qHTS assay to identify small molecule antagonists of the retinoic acid receptor (RAR) signaling pathway (AID 1159552; also: nearly all actives have a fitted effect of over 50% in size; also: potency is read from the fitted curve at half-maximal effect)
Summary of the method: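 Test chemicals and DMSO controls were pin-transferred onto C3RL4 cells a day after seeding; retinol (1 uM final) followed at once. Luminescent reporter output was quantified after 6 hr of co-incubation and 30 min with detection reagent.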

[2] = qHTS assay to identify small molecule antagonists of the estrogen related receptor (ERR) signaling pathway from Tox21 library - cell viability counter screen (AID 1224834); also: nearly all actives have a fitted effect of over 30% in size; also: potency is read from the fitted curve at half-maximal effect
Summary of the method: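 CellTiter-Fluor fluorescence measured; ERR cells; 17.5 h compound incubation at 37 C; 30 min reagent step.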

[3] = target: Luciferin 4-monooxygenase (Photinus pyralis) (UniProt P08659); assay: qHTS assay to identify small molecule inhibitors of firefly luciferase (AID 1224835); also: nearly all actives have a fitted effect of over 25% in size; also: potency is read from the fitted curve at half-maximal effect; as to activity change, negative = inhibition: series mostly up to about 120 µM
Luciferin 4-monooxygenase (Photinus pyralis), sequence (P08659 whole entry, looked up): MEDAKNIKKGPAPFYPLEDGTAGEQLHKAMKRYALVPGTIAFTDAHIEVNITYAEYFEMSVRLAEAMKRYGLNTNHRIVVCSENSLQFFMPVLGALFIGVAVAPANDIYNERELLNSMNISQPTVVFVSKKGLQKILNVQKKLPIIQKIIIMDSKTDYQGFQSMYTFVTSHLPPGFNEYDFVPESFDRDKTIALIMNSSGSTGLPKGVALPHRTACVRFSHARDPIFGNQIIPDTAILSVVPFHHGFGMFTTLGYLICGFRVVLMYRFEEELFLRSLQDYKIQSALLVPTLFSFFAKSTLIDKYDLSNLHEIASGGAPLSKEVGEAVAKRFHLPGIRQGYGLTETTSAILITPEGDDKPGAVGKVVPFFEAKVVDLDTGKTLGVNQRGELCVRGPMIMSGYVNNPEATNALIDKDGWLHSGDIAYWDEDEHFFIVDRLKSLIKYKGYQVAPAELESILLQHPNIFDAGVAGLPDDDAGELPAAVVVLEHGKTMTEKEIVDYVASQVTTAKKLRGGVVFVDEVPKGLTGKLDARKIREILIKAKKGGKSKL
Summary of the method: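 Quantitative HTS format; KM concentrations of both substrates. Purified P. pyralis FLuc activity quantified from luminescence images.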

[4] = qHTS assay to identify small molecule agonists of the constitutive androstane receptor (CAR) signaling pathway - cell viability counter screen (AID 1224836); also: nearly all actives have a fitted effect of over 45% in size; also: potency is read from the fitted curve at half-maximal effect; as to viability change, negative = cytotoxic: series mostly up to about 92 µM
Summary of the method: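 23 h treatment, 37 C, 5% CO2. Cell line: HepG2 stably expressing hCAR with a CYP2B6-2.2kb construct. Co-treatment: PK11195, 0.75 uM final. Read-out: CellTiter-Fluor fluorescence intensity.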

[5] = qHTS assay to identify small molecule antagonists of the constitutive androstane receptor (CAR) signaling pathway - cell viability counter screen (AID 1224837); also: nearly all actives have a fitted effect of over 45% in size; also: potency is read from the fitted curve at half-maximal effect; as to activity change, negative = cytotoxicity: series mostly up to about 92 µM
Summary of the method: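 Using CellTiter-Fluor, viability is scored in HepG2 cells stably carrying hCAR and a 2.2kb CYP2B6 reporter after 23 hr compound exposure across 15 concentrations, with CITCO present at 50 nM.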

[6] = target: Nuclear receptor subfamily 1 group I member 3 (Homo sapiens) (UniProt Q14994); assay: qHTS assay to identify small molecule antagonists of the constitutive androstane receptor (CAR) signaling pathway (AID 1224838);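 also: HepG2 cells stably expressing hCAR with CYP2B6 luciferase reporter stimulated by CITCO; nearly all actives have a fitted effect of over 40% in size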; also: potency is read from the fitted curve at half-maximal effect
Nuclear receptor subfamily 1 group I member 3 (Homo sapiens), sequence (Q14994 whole entry, looked up): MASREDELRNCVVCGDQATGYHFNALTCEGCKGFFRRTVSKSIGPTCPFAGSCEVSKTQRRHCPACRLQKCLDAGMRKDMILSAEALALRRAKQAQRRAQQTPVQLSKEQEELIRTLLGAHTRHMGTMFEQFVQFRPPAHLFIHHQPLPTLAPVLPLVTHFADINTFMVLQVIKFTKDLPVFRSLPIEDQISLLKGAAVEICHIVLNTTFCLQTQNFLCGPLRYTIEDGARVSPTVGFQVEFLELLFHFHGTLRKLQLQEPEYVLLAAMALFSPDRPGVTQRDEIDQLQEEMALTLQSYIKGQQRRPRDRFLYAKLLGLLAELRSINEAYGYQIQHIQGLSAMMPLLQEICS
Summary of the method: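 Reporter luminescence was quantified after 24 h exposure of hCAR/CYP2B6-2.2kb double-stable HepG2 cells to compounds at 15 concentrations in the presence of 50 nM CITCO final.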

[7] = qHTS assay to identify small molecule antagonists of the estrogen related receptor signaling pathway with the pleiotropic PPARgamma coactivator (PGC) from Tox21 10K library - cell viability counter screen (AID 1224840; active = well fitted cell-killing curve with a large enough effect in the repeat runs, not every such curve was filed as active; also: nearly all actives have a fitted effect of over 40% in size; also: potency is read from the fitted curve at half-maximal effect)
Summary of the method: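 Here the PGC/ERR cells serve as a cytotoxicity control: they are exposed to compounds for 17.5 hours at 37 C, and live-cell signal is quantified using CellTiter-Fluor fluorescence.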

[8] = target: Thyrotropin receptor (Homo sapiens) (UniProt P16473); assay: qHTS assay to identify small molecule agonists of the thyroid stimulating hormone receptor (TSHR) signaling pathway (AID 1224843; calls by dose curve; also: nearly all actives have a fitted effect of over 45% in size)
Thyrotropin receptor (Homo sapiens), sequence (P16473 whole entry, looked up): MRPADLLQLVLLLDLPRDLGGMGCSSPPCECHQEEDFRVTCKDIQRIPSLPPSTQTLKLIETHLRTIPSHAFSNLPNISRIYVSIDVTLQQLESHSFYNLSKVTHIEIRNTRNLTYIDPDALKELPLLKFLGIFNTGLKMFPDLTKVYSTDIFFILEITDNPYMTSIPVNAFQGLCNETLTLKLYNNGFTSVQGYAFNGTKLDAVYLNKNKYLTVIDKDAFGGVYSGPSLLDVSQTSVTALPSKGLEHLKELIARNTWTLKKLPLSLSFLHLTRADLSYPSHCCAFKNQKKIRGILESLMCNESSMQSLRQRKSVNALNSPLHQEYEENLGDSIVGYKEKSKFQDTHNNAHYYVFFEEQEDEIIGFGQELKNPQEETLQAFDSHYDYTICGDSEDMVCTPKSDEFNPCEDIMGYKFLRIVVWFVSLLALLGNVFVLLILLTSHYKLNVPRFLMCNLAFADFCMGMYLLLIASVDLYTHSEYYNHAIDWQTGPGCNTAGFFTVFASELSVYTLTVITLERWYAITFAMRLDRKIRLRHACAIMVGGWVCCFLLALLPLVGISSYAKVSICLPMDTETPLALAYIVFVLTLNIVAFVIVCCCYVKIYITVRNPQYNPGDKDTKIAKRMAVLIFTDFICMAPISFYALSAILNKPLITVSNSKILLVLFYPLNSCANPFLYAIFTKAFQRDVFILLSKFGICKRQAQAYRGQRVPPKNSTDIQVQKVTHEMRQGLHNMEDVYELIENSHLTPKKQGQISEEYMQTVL
Summary of the method: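 Cell line HEK293 with TSHR; density 800/well. Exposure 30 min RT. Readout HTRF cAMP (cAMP-d2/anti-cAMP-cryptate), 1 h RT before reading.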

[9] = qHTS assay to identify small molecule agonists of the hypoxia (HIF-1) signaling pathway - cell viability counter screen (AID 1224844; calls by dose curve; also: nearly all actives have a fitted effect of over 50% in size; also: potency is read from the fitted curve at half-maximal effect)
Summary of the method: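 Multiplexed with the HRE beta-lactamase assay, this viability read used CellTiter-Glo luminescence (30 min, RT) on HRE-bla ME-180 cells treated 17 hrs with compounds in 0.5% dialyzed FBS medium.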

[10] = qHTS assay to identify small molecule agonists of H2AX (AID 1224845; active = well fitted activation curve with a large enough effect in the signal ratio in the repeat runs, not every such curve was filed as active; the % refers to the signal ratio; also: potency is read from the fitted curve at half-maximal effect)
Summary of the method: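 Wild-type CHO-K1 cells plated overnight, then exposed 3 hr at 37C to compounds at 15 concentrations (0.76% DMSO). Lysed, then HTRF anti-pH2AX(S139)-cryptate/anti-H2AX-d2 detection after 24 hr at room temperature; emissions 665 and 620 nm.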

[11] = qHTS assay to identify small molecule antagonists of the estrogen related receptor signaling pathway with the pleiotropic PPARgamma coactivator (PGC) from Tox21 10K library (AID 1224841; call rule not given here; also: actives are mostly falling curves and most rising ones were filed inactive; nearly all actives have a fitted effect of over 50% in size; also: potency is read from the fitted curve at half-maximal effect; as to activity, negative = inhibition: series mostly up to about 92 µM)
Summary of the method: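 Each well held 2,000 PGC/ERR cells, pre-incubated six hours (37 C, 5% CO2). Test substances in DMSO were added by pin tool and left for 18 h at 37 C before luciferase detection by One-Glo.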

[12] = qHTS assay to identify small molecule agonists of the estrogen related receptor signaling pathway with the pleiotropic PPARgamma coactivator (PGC) from Tox21 10K library (AID 1224842); also: nearly all actives have a fitted effect of over 15% in size
Summary of the method: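 PGC/ERR reporter cells (NTP line) were seeded 2,000 per well, rested 6 h at 37 C/5% CO2, then pin-dosed with compounds in DMSO for 18 h at 37 C; luciferase read by One-Glo luminescence after 30 min at room temperature.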

[13] = target: Nuclear receptor subfamily 1 group I member 3 (Homo sapiens) (UniProt Q14994); assay: qHTS assay to identify small molecule agonists of the constitutive androstane receptor (CAR) signaling pathway (AID 1224839); also: nearly all actives have a fitted effect of over 15% in size; also: potency is read from the fitted curve at half-maximal effect;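 as to activation: HepG2 cells stably carrying human CAR and a CYP2B6 luciferase reporter; series mostly up to about 92 µM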
Summary of the method: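 Compounds tested at 15 concentrations on HepG2 cells stably harbouring hCAR and CYP2B6-2.2kb reporter constructs, co-treated with PK11195 (0.75 uM final), 24 h at 37 C; luminescent reporter signal quantified.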

SMILES: CC(C)=CCCC(C)CCOC(=O)C(C)C (configuration not stated)
- Potency [1]: inactive
- Potency [2]: inactive
- Potency [3]: inactive
- Potency [4]: inactive
- Potency [5]: inactive
- Potency [6]: inactive
- Potency [7]: inactive
- Potency [8]: inactive
- Potency [9]: inactive
- Potency [10]: inactive

SMILES: CCOB(OCC)OCC
- Potency [1]: inactive
- Potency [2]: inactive
- Potency [3]: inactive
- Potency [4]: inactive
- Potency [5]: inactive
- Potency [7]: inactive
- Potency [8]: inactive
- Potency [9]: inactive

SMILES: CCCCCCCC(=O)OCC
- Potency [1]: inactive
- Potency [2]: inactive
- Potency [3]: inactive
- Potency [4]: inactive
- Potency [5]: inactive
- Potency [7]: inactive
- Potency [11]: inactive
- Potency [12]: inactive
- Potency [8]: inactive
- Potency [9]: inactive
- Potency [10]: inactive

SMILES: CC(C)=CC1CC(C)CCO1 (configuration not stated)
- Potency [1]: inactive
- Potency [2]: inactive
- Potency [3]: inactive
- Potency [4]: inactive
- Potency [5]: inactive
- Potency [7]: inactive
- Potency [8]: inactive
- Potency [9]: inactive
- Potency [10]: inactive

SMILES: CCN(CC)c1cccc(C)c1
- Potency [1]: inactive
- Potency [2]: inactive
- Potency [3]: inactive
- Potency [4]: inactive
- Potency [5]: inactive
- Potency [7]: inactive
- Potency [11]: inactive
- Potency [12]: inactive
- Potency [9]: inactive
- Potency [10]: inactive

SMILES: Oc1ccc(-c2ccccc2)c(Cl)c1
- Potency [1]: inactive
- Potency [2]: inactive
- Potency [3]: 39.9 µM (active)
- Potency [4]: inactive
- Potency [5]: inactive
- Potency [6]: inactive
- Potency [7]: inactive
- Potency [8]: inactive
- Potency [10]: inactive

SMILES: O=C1C=CC(=O)N1c1ccccc1
- Potency [1]: 6.11 µM (active)
- Potency [2]: 43.3 µM (active)
- Potency [3]: 22.4 µM (active)
- Potency [4]: 54.5 µM (active)
- Potency [6]: 27.3 µM (active)
- Potency [13]: inactive
- Potency [7]: 30.6 µM (active)
- Potency [12]: inactive
- Potency [9]: 21.9 µM (active)

SMILES: CCC(C)c1ccccc1 (configuration not stated)
- Potency [1]: inactive
- Potency [2]: inactive
- Potency [3]: inactive
- Potency [4]: inactive
- Potency [7]: inactive
- Potency [8]: inactive
- Potency [9]: inactive

SMILES: O=C(Nc1ccc(Cl)c(Cl)c1)c1cc(Cl)cc(Cl)c1O
- Potency [1]: inactive
- Potency [2]: 3.06 µM (active)
- Potency [3]: 3.99 µM (active)
- Potency [5]: 7.7 µM (active)
- Potency [7]: 4.33 µM (active)
- Potency [12]: inactive
- Potency [9]: 19.5 µM (active)
- Potency [10]: inactive

SMILES: COc1nccnc1CC(C)C
- Potency [1]: inactive
- Potency [2]: inactive
- Potency [3]: inactive
- Potency [4]: inactive
- Potency [7]: inactive
- Potency [12]: inactive
- Potency [8]: inactive
- Potency [9]: inactive
- Potency [10]: inactive

SMILES: O=Nc1ccc(NO)cc1
- Potency [1]: inactive
- Potency [2]: inactive
- Potency [4]: inactive
- Potency [5]: inactive
- Potency [6]: inactive
- Potency [7]: inactive
- Potency [11]: inactive
- Potency [12]: inactive

SMILES: CCCOc1sc(C(=O)N2CCC(c3cc(CN)ccc3F)CC2)c(C)c1Br
- Potency [1]: 39.7 µM (active)
- Potency [2]: 49.9 µM (active)
- Potency [3]: inactive
- Potency [5]: 62.8 µM (active)
- Potency [13]: inactive
- Potency [7]: 56 µM (active)
- Potency [12]: inactive

SMILES: C[n+]1c2cc(N)ccc2cc2ccc(N)cc21 (tested in a mixture with another compound)
- Potency [1]: 23.7 µM (active)
- Potency [3]: inactive
- Potency [9]: inactive

SMILES: C=CC(=O)OCCN(CC)CC
- Potency [1]: inactive
- Potency [2]: inactive
- Potency [3]: inactive
- Potency [4]: inactive
- Potency [6]: inactive
- Potency [13]: inactive
- Potency [7]: inactive
- Potency [8]: inactive
- Potency [10]: inactive

SMILES: S=C(SSSSSSC(=S)N1CCCCC1)N1CCCCC1
- activity, negative = inhibition [1]: -10.6% [at 19 µM]
- Potency [3]: 6.22 µM (active)
- Potency [4]: 8.48 µM (active)
- Potency [5]: 7.56 µM (active)
- Potency [9]: 3.41 µM (active)

SMILES: CCN=c1cc2oc3cc(NCC)c(C)cc3c(-c3ccccc3C(=O)OCC)c-2cc1C
- Potency [1]: 24.2 µM (active) and 24.3 µM (active)
- Potency [2]: 272 nM (active) and 243 nM (active)
- Potency [3]: inactive
- Potency [6]: 54.3 µM (active) and 54.5 µM (active)
- Potency [13]: inactive
- Potency [7]: inactive
- Potency [12]: inactive
- Potency [9]: 38.9 µM (active)

SMILES: c1ccc(Sc2ccccc2)cc1
- Potency [1]: inactive
- Potency [2]: inactive
- Potency [3]: inactive
- Potency [4]: inactive
- Potency [5]: inactive
- Potency [7]: inactive
- Potency [9]: inactive

SMILES: CCCCCCCCCCCCCCCCCO
- activity, negative = inhibition [1]: -5.96% [at 19 µM]
- viability change, negative = cytotoxic [2]: 0.981% [at 19 µM]
- activity change, negative = inhibition [3]: 3.61% [at 23.6 µM]
- viability change, negative = cytotoxic [4]: 0.185% [at 19 µM]
- activity, negative = inhibition [6]: 9.23% [at 19 µM]
- activation [13]: 0.0374% [at 19 µM]
- viability change, negative = cytotoxic [7]: -0.916% [at 19 µM]
- activation [12]: 4.3% [at 19 µM]
- activity change, negative = cytotoxicity [9]: 4.42% [at 15.8 µM]
- activation (H2AX phosphorylation) [10]: -3.22% [at 31.6 µM]

SMILES: CN(C)CCCN1c2ccccc2Sc2ccc(C(F)(F)F)cc21
- Potency [1]: 29.8 µM (active)
- Potency [2]: 29.8 µM (active)
- Potency [3]: inactive
- Potency [8]: inactive
- Potency [9]: inactive

SMILES: O=C(O)Cc1ccc(OCCNC[C@H](O)c2ccccc2)cc1
- Potency [1]: inactive
- Potency [2]: inactive
- Potency [3]: inactive
- Potency [4]: inactive
- Potency [6]: inactive
- Potency [13]: inactive
- Potency [7]: inactive
- Potency [8]: inactive

SMILES: NC1(c2ccc(-c3nc4ccn5c(=O)[nH]nc5c4cc3-c3ccccc3)cc2)CCC1
- Potency [1]: 11.9 µM (active)
- Potency [2]: 13.3 µM (active)
- Potency [3]: inactive
- Potency [6]: 11.9 µM (active)
- Potency [13]: inactive
- Potency [7]: 15 µM (active)
- Potency [11]: 3.35 µM (active)
- Potency [12]: inactive
- Potency [8]: inactive

SMILES: CCOC(=O)C1=C(C)NC(C)=C(C(=O)OCC)C1c1ccccc1/C=C/C(=O)OC(C)(C)C
- Potency [1]: 29.8 µM (active)
- Potency [2]: 29.8 µM (active)
- Potency [3]: inactive
- Potency [4]: inactive
- Potency [6]: inactive
- Potency [12]: inactive
- Potency [8]: inactive

SMILES: COCC(=O)O[C@]1(CCN(C)CCCc2nc3ccccc3[nH]2)CCc2cc(F)ccc2[C@@H]1C(C)C
- Potency [1]: 26.6 µM (active)
- Potency [2]: 26.6 µM (active)
- Potency [3]: inactive
- Potency [5]: 29.8 µM (active)
- Potency [6]: 29.8 µM (active)
- Potency [13]: inactive
- Potency [7]: 29.8 µM (active)
- Potency [8]: inactive
- Potency [9]: 16.9 µM (active)
- Potency [10]: 49.2 µM (active)

SMILES: CCCCCCCCCC(=O)N(C)C
- Potency [1]: inactive
- Potency [2]: inactive
- Potency [4]: inactive
- Potency [5]: inactive
- Potency [6]: inactive
- Potency [13]: 55.3 µM (active)
- Potency [7]: inactive
- Potency [12]: inactive
- Potency [8]: inactive
- Potency [9]: inactive
- Potency [10]: inactive
